This is an account of results in PubChem BioAssay AID485317 (Broad Institute, 2010).

About 11,000 (3.8%) of roughly 290,000 compounds were called active. The sample holds actives, similar compounds and a random draw of the others, so the mix is not that of the screen.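 The calls were made as follows: active = mean replicate inhibition above about 79%, with every replicate also reaching it (limit read from the data); inconclusive = only one of the two criteria met; inactive = mean below limit and not every replicate reaching it.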

The assay deals with FAD-linked sulfhydryl oxidase ALR (Homo sapiens) (UniProt P55789). Description: ALR-catalysed DTT oxidation blockers – biochemical, H2O2 detection, HRP-luminol luminescence, single point, primary screen (AID 485317). To be noted: purified ALR, stronger effect = higher value, concentration not given here.
Chain of FAD-linked sulfhydryl oxidase ALR (Homo sapiens) (P55789 whole entry, looked up): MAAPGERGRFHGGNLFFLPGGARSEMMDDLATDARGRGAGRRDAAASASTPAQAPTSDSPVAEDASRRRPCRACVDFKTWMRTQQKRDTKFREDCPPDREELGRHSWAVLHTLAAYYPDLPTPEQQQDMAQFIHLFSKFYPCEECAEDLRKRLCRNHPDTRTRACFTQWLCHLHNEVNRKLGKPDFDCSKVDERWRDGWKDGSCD
The inhibition is the drop in the measured response relative to a control, in per cent. Turning to `COc1ccc(NC(=O)CSc2nc(NS(=O)(=O)c3ccc(C)cc3)cc(=O)[nH]2)cc1`, the inhibition is 98.9% (active).

For the molecule `COc1ccc(-c2c(-c3cc(OC)cc(OC)c3)n(C)c3ccc(-c4ccn[nH]4)cc23)cc1`, the inhibition is -7.81% (inactive). With `COc1ccccc1C(=O)NCC(=O)OCC(=O)NNC(=O)c1ccc(Br)cc1` the figure was 0.892% (inactive); with `CS(=O)(=O)c1ccc(C(=O)NNC(=O)c2cccs2)cc1`, -4.92% (inactive). Regarding `COc1ccc(CNC(=O)COC(=O)c2sccc2C)cc1OC`, the inhibition was 2.29% (inactive). With `CCCCNC(=S)NNC(=O)c1cc(C)on1`, the inhibition is 55.3% (inactive).

On to `COc1cccc(NC(=O)COC(=O)c2ccc3ccccc3n2)c1`, for which the inhibition is -1.64% (inactive). As for `CCOCc1c(C(=O)N2CCN(Cc3ccc(Br)s3)CC2)oc2ccccc12`, the inhibition was 1.34% (inactive). Consider `[O-][n+]1ccc(OCc2ccccc2)cc1`, for which the inhibition is -3.31% (inactive). For the molecule `CC(NS(=O)(=O)c1ccc(OCC(=O)N2CCCC2)cc1)c1ccccc1` (configuration not stated), the inhibition is -2.54% (inactive).

`Cc1ccc(NC(=O)C2CCC(C(C)(C)C)CC2)cc1S(=O)(=O)N1CCOCC1` (configuration not stated): the inhibition was -0.467% (inactive).

Take `COc1ccc(C(=O)NCC2CCCCC2)cc1S(=O)(=O)N1CCCC1`: the inhibition is -2.78% (inactive). For `O=C(COC(=O)c1cccc(Cl)c1)Nc1ccc2[nH]c(=O)[nH]c2c1`, the inhibition is -0.957% (inactive).

As to `C/C(CC(=O)Nc1ccc(Cl)cc1)=N\NC(=O)C(=O)NCCO`, the inhibition was 96.1% (active). Consider `COc1ccc(-c2nnc(SCC(=O)Nc3cccnc3Cl)n2C)cc1`, for which the inhibition was -3.14% (inactive). With `Cc1cc(C)c(-c2csc(NC(=O)CCCc3nc4ccccc4c(=O)[nH]3)n2)c(C)c1` the figure was -7.67% (inactive); with `Cc1ccc(C(c2sc3nc(C)nn3c2O)N2CCN(c3ccc(F)cc3)CC2)cc1` (configuration not stated), 2.24% (inactive); with `S=c1[nH]nc(-c2ccco2)n1/N=C/c1ccccc1`, 94.9% (active).

As to `Cn1c(SCC(=O)Nc2cccc(O)c2)nnc1-c1ccc(S(=O)(=O)N2CCOCC2)cc1`, the inhibition was 16.7% (inactive). On to `CN(C)c1ccc(/C=N/Nc2cc(N3CCOCC3)nc(N3CCOCC3)n2)cc1`, for which the inhibition was 98.8% (active). `CCCCn1c(=S)[nH]c2cc(S(=O)(=O)N3CCCCC3)ccc21`: the inhibition was 9.62% (inactive).

`O=C(OCC1O[C@@H](OC(=O)c2cc(O)c(O)c(O)c2)[C@@H](OC(=O)c2cc(O)c(O)c(O)c2)[C@@H](OC(=O)c2cc(O)c(O)c(O)c2)[C@@H]1OC(=O)c1cc(O)c(O)c(O)c1)c1cc(O)c(O)c(O)c1` (some centres not stated): the inhibition was 98.8% (active). Regarding `CN=c1scc(-c2cc(OC)ccc2OC)n1/N=C/c1c(C)[nH]c2ccccc12`, the inhibition is 15.7% (inactive). For the molecule `CCN(Cc1ccccc1)C(=O)Cc1ccc(OC)c(S(=O)(=O)N2CCOCC2)c1`, the inhibition was -3.18% (inactive). Then `COC(=O)c1[nH]c2ccccc2c1NC(=O)CN1CCCc2ccccc21`, with -3.93% (inactive); and `COc1cccc2c(N/N=C/c3ccco3)cc(C)nc12`, with 91.2% (active). Turning to `O=C(CSCc1ccc([N+](=O)[O-])cc1)Nc1cccc(C(=O)Nc2ccccc2C(=O)O)c1`, the inhibition is 99% (active).

In the case of `Fc1ccccc1/C=N/Nc1cc(N2CCCCC2)ncn1`, the inhibition was -6.88% (inactive). Turning to `COc1ccccc1N1CCN(C(=O)c2c(-c3c(Cl)cccc3Cl)noc2C)CC1`, the inhibition was 15.3% (inactive).

With `Cc1ccc(S(=O)(=O)N2CCCCC2)cc1NC(=O)[C@@H]1CCCN1C(=O)c1cccs1`, the inhibition is -6.24% (inactive). As to `CCC1CCC/C1=N\NC(=O)c1ccc(Cl)cc1` (configuration not stated), the inhibition was -14.7% (inactive). With `COc1ccc(-c2nnc(SCC(=O)c3ccco3)n2-c2ccccc2)cc1` the figure was -5.92% (inactive). Consider `C=CC(COCc1ccccc1)N(CC(=O)OC)S(=O)(=O)c1cc(Br)ccc1OC` (configuration not stated), for which the inhibition is -15.6% (inactive). As for `Cc1nn(C)c(C)c1NS(=O)(=O)c1ccc(OC(F)(F)F)cc1`, the inhibition is -3.04% (inactive). In the case of `CN(C)CC(O)COc1ccc(C(C)(C)c2ccc(OCC(O)CN(C)C)cc2)cc1` (configuration not stated), the inhibition is -9.59% (inactive). `COc1ccc(-c2ccc(CCC(=O)O)n2-c2ccc(O)cc2)cc1`: the inhibition was 95.3% (active).

For `CCOC(=O)[C@H]1[C@H]2COc3ccc(C)cc3[C@@H]2N2C(=O)CN(Cc3ccc(F)cc3)C(=O)[C@@]12C`, the inhibition is -13.6% (inactive). Take `CCOc1ccccc1NC(=O)Cc1cccs1`: the inhibition is -14.8% (inactive). Take `COc1ccc(NC(=O)c2cc(-c3ccc(C)cc3)on2)cc1`: the inhibition was -7.55% (inactive). As to `S=c1[nH]nc(/C=C/c2ccccc2)o1`, the inhibition was 83.4% (active). Regarding `COCCCN(C(=O)CSCc1ccc(C)cc1)c1c(N)n(Cc2ccccc2)c(=O)[nH]c1=O`, the inhibition is 46.2% (inactive).

As for `O=C(c1ccncc1)N1CCN(S(=O)(=O)c2cccc([N+](=O)[O-])c2)CC1`, the inhibition is -48.9% (inactive). Then `Cc1cccc(C(=O)NNC(=O)c2cccc([N+](=O)[O-])c2)c1`, with 2.77% (inactive); and `CN1C(=O)c2ccc(NC(=O)c3c(F)c(F)c(F)c(F)c3F)cc2C1=O`, with -3.79% (inactive); and `CCOc1cc(/C=C2\SC(N3CCCCC3)=NC2=O)ccc1O`, with 85.2% (active). Take `COc1ccc(C2(c3ccc(OC)cc3)NC(=O)N(CC(=O)Nc3cc(C)on3)C2=O)cc1`: the inhibition was -0.145% (inactive). With `Cc1ccc(CC2C(=O)N(c3ccc(F)cc3)C(=O)C2C)cc1` (configuration not stated) the figure was 1.22% (inactive); with `CN(C)C(CNC(=O)CCCOc1ccccc1)c1ccco1` (configuration not stated), 3.18% (inactive); with `O=C(NNc1ncnc2c1cnn2-c1ccccc1)c1ccco1`, -5.39% (inactive).

Take `Cc1ccc(N2C(=O)SC(N(CC(=O)O)c3ccc(C)cc3)C2=O)cc1` (configuration not stated): the inhibition is 0.583% (inactive). As for `Cc1ccc(NC(=O)C2CC2)cc1S(=O)(=O)N1CCOCC1`, the inhibition is -0.606% (inactive).

With `Cc1ccnc(N2CCCC(C(=O)Nc3cc(F)ccc3C)C2)n1` (configuration not stated), the inhibition was 87.3% (active). As to `O=C(Cn1nnc(-c2ccccc2)n1)NC(=O)NC1CCCC1`, the inhibition is -9.99% (inactive).

In the case of `C/C(=N\NC(=O)c1cccnc1)c1ccc(-c2ccccc2)cc1`, the inhibition was -25.7% (inactive). Turning to `O=C(NCc1ccccc1)c1onc(CSc2ccncc2)c1C(=O)NCc1ccccc1`, the inhibition was -5.05% (inactive). `CN(CC(=O)Nc1ccc(Cl)cc1)C(=O)c1ccc(COc2ccccc2)cc1`: the inhibition was -2.8% (inactive).

With `CCC1(C)NC(=O)N(CC(=O)N2CCN(c3cccc(Cl)c3)CC2)C1=O` (configuration not stated), the inhibition is 1.58% (inactive).
